# Measurements from ChEMBL document CHEMBL3988442, “University of Dundee, Small-Polar-MMV Screening Library” (2021).
# Among all 48,000 compounds or so, about 13,000 (27%) showed an effect of 50% or more. The list shows a part of the results.
# Test system: Wolbachia pipientis
# Test: Anti-Wolbachia Cell-Based Screen
# Format: functional
# Set-up: scale not given: in the data most compounds retested in dose-response had high values
# Settings: 5 µM
row,Compound,Percent Effect [%]
1,COc1ccc(S(=O)(=O)NCC(c2cccn2C)N(C)C)cc1F (stereo unspecified),1.104
2,COc1ccc(CN2C[C@@H]3[C@H](CC(=O)N4CCCC4)[C@@H]3C2)cc1.O=C(O)C(F)(F)F,-9.887
3,CSC(C)C(=O)NS(=O)(=O)CCc1ccccc1 (stereo unspecified),-7.68
4,O=C1CCN(C(=O)C2(c3ccc(F)cc3)CCCCC2)CCN1,-15.47
5,COCc1ncc(-c2nccn2CCN(C)C)cn1,3.066
6,Cc1cccc(N2CCc3ncc(CNc4ccccn4)n3CC2)n1.O=C(O)C(F)(F)F.O=C(O)C(F)(F)F,88.27
7,CC(C)OCCOCc1cccc(NC(=O)N2CCCC(O)C2)c1 (stereo unspecified),-8.695
8,COc1cc(N2CC[C@@H](OC)[C@@H]2Cc2ccccc2)ncn1,2.999
9,CCn1cc(S(=O)(=O)N2CCCCCC2c2cc(C)on2)cn1 (stereo unspecified),92.08
10,Cc1cc(N2CCC(c3nccn3Cc3cscn3)CC2)ccn1,-23.28
11,CC(=O)N1CCc2ccc(S(=O)(=O)N3CCCCC3C)cc21 (stereo unspecified),-39.69
12,O=C(CNC(=O)C1CCCC1)NCC(O)c1ccc2ccccc2c1 (stereo unspecified),-9.214
13,O=C(Cn1nc(-c2ccc(F)cc2)oc1=O)Nc1ccccc1,-16.04
14,Cc1cnn(CCNCC(O)COc2c(C)ccc(C)c2C)c1 (stereo unspecified),-3.427
15,CCc1c(C)nc2ccccc2c1N1CCC(O)CC1,26.44
16,COc1ccsc1C(=O)Nc1cc(Br)c(=O)n(C)c1,-2.156
17,O=C1NCC(CN2CCc3onc(-c4ccc(C(F)(F)F)cc4)c3C2)O1 (stereo unspecified),4.598
18,Cn1cnnc1CNC(=O)C1CCCN(Cc2ccccc2)C1 (stereo unspecified),-10.08
19,Cc1nc(C2CCN(C)CC2)cc(N2CCOc3ccc(Cl)cc3C2)n1,-7.272
20,Cn1cc(C(=O)N2CC[C@@]3(O)CCN(C(=O)C4CCCC4)C[C@H]3C2)cn1,2.716
21,CC(Cn1cccn1)NC(=O)Cc1cccs1 (stereo unspecified),8.385
22,O=C(NCC1CC1)C1CCC2(CN(C(=O)c3ccno3)C2)O1 (stereo unspecified),-9.78
23,Cc1ccc(CNC(c2ccccc2)c2nccn2C)cc1C (stereo unspecified),-2.774
24,Cc1nn(C)c2c(N3CCN(C(=O)NC4CCCCC4)CC3)ncnc12,8.343
25,CCOCC(O)CN1CCN(C(=O)c2cc(F)ccc2C)CC1 (stereo unspecified),-5.879
26,Cc1ccsc1C(=O)N1CCCn2c(nc(CN(C)C)cc2=O)C1.O=C(O)C(F)(F)F,-10.18

row,Compound,Percent Effect [%]
1,CC(C)c1nc(CN(C)C(=O)CNC(N)=O)cs1,-43.04
2,COc1cccc(CCCNC(=O)N2CCC(O)(C(F)(F)F)C2)c1 (stereo unspecified),-22.68
3,Cc1nc(S(=O)(=O)CCn2cccn2)n(CC2CCCO2)c1C (stereo unspecified),-14.31
4,NCC1CCC2(CCN(C(=O)c3ccccn3)CC2)CO1.O=C(O)C(F)(F)F.O=C(O)C(F)(F)F (stereo unspecified),112.6
5,CC(C)N(C)Cc1cnc2n1CCN(Cc1ccsc1)C2.O=C(O)C(F)(F)F.O=C(O)C(F)(F)F,107.2
6,COc1ccc(-c2ccnc3nc(N4CCCC4)[nH]c(=O)c23)cc1OC,143.1
7,CCOCCS(=O)(=O)N(CC)Cc1ccc(Cl)s1,-4.367
8,CCN(CC)S(=O)(=O)c1ccc(C(F)(F)F)cc1C#N,-8.635
9,Cc1oncc1S(=O)(=O)N1CCCC(C)(Cc2ccc3c(c2)OCO3)C1 (stereo unspecified),-3.14
10,COc1cc(C)c(NC(=O)CCn2cccc2)cc1OC,27.33
11,Cc1ccc2c(n1)N(C)CCN(C(=O)C1CC1)C2.O=C(O)C(F)(F)F,-19.49
12,CC(=O)c1csc(-c2csc(Cn3ccc(=O)[nH]c3=O)n2)c1,-9.484
13,Cc1cnn(CC2CCN(c3cc(C(C)C)nc4ccnn34)CC2)c1,-2.497
14,Cc1nc(C)n(CC2CCCN(CCCc3ccccc3)C2)n1 (stereo unspecified),82.12
15,O=C(CC1CC1)N1CCC2(CC1)CN(c1cccnc1)C(=O)CO2.O=C(O)C(F)(F)F,86.93
16,Cc1nc(CN2CC[C@@H]3O[C@@H](C(=O)N4CCOCC4)C[C@@H]32)cs1.O=C(O)C(F)(F)F,95.13
17,CCN(Cc1ccoc1)C(=O)NC1CCN(CC2CC2)C1 (stereo unspecified),-6.123
18,CC(=O)Nc1nc(C(=O)N2CCCC2c2ccccc2C)cs1 (stereo unspecified),-3.064
19,Cc1cc(C)n(C2CCCN(C(=O)CCOc3cccc(F)c3)C2)n1 (stereo unspecified),118.8
20,COc1cccc(CN2C[C@@H]3COC[C@]3(CNC(=O)C3CC3)C2)c1.O=C(O)C(F)(F)F,100.6
21,COC(=O)NCC(=O)N(C)Cc1csc(-c2cccs2)n1,-9.296
22,COc1cccc(OCC2CCCN(C(=O)c3cc(C)n[nH]3)C2)c1 (stereo unspecified),-67.83
23,CN(Cc1n[nH]c2c1CCCCC2)C(=O)c1cc(-c2cccn2C)n[nH]1,105.6
24,Cc1ccc2nc(C)c(C)c(C(=O)N3CCS(=O)(=O)CC3)c2c1,7.171
25,O=C(c1ccoc1)N1C[C@H]2CC[C@@]3(N=C(c4ccccc4)NC3=O)[C@H]2C1,-13.12
26,CCCS(=O)(=O)NC(C)c1cccc(-n2cccn2)c1 (stereo unspecified),-8.996

row,Compound,Percent Effect [%]
1,CNc1cc(C)nc(C2CN(Cc3ccc(C)nc3)CCO2)c1 (stereo unspecified),-3.28
2,Cc1ncc(CNC(=O)CCc2cccs2)c(C2CCCN2C)n1 (stereo unspecified),135.8
3,CN(CCOCC1CC1)C(=O)Nc1ccc([S+](C)[O-])cc1 (stereo unspecified),90.95
4,O=C(O)c1ccc(-c2cscn2)cc1,-4.979
5,Cc1ncsc1CCC(=O)NCc1csc(N(C)C)n1,8.732
6,CCN1CC[C@]2(CN(C(=O)C3CCOCC3)C[C@H]2c2ccccc2)C1=O,-4.584
7,CC(C)N1c2sc(-c3ccsc3)nc2CC1C(=O)NC1CCCC1 (stereo unspecified),65.31
8,Cc1ccc(CCC(=O)N2CCC(Nc3cccnn3)CC2)cc1,118.9
9,O=c1cc(CNCc2ccc3c(c2)OCO3)nc2ccccn12,121
10,COc1ccc(C(=O)N2C[C@@H](C(=O)O)[C@H](c3cccc(F)c3)C2)c(O)c1,-6.268
11,Cn1ccc(C(=O)N2CCCC(Cc3cccc4cccnc34)C2)n1 (stereo unspecified),100.6
12,CC(C)c1nnc2n1CCN(C(=O)c1ccccc1OCC1CC1)C2,-3.948
13,CN(C)c1ncc(-c2cncn2CCc2ccc3c(c2)OCCO3)cn1.Cl,96.16
14,Cc1ccc(C2COCCN2C(=O)c2ccc(N(C)C)cc2)o1 (stereo unspecified),16.04
15,O=C(O)C(=O)O.c1cnc(-c2noc(C3CN(Cc4ccsc4)C3)n2)cn1,20.73
16,O=C(CN1CCN(CC2CCOc3ccccc3C2)CC1)N1CCCC1 (stereo unspecified),1.365
17,CC(C)N(C(=O)c1csc(-c2ccoc2)n1)C1CCOCC1,-5.774
18,CCCn1cc(C(=O)NCCc2ccc3c(c2)OCO3)c(C)n1,-4.07
19,CCNC(=O)CN1CCC(c2cc(OC)cc(OC)c2)C1 (stereo unspecified),-11.46
20,Cl.c1ccc(-c2ccc(C3CNCCO3)nc2)cc1 (stereo unspecified),-0.3347
21,Cc1occc1C(=O)NCC(O)c1ccc(Cl)s1 (stereo unspecified),-1.514
22,CCc1nc(C)c([C@H]2CN(C)C[C@@H]2C(=O)NCc2ccccn2)[nH]1,-14.52
23,Cc1cccc(C)c1CNC1(CCO)CCOCC1,0.8259
24,Cc1nc(N(Cc2ccncc2)CC2CCCO2)c2ccsc2n1 (stereo unspecified),2.161
25,Cc1cnc(N2CCC3(CC2)CC3CNC(=O)N(C)C)nc1 (stereo unspecified),-2.686
26,CC(C)CN(C(=O)Nc1cccc(C(=O)N(C)C)c1)C1CC1,4.006

row,Compound,Percent Effect [%]
1,CCCC(=O)Nc1cc(C(=O)NC(C)Cc2ccncc2)ccc1C (stereo unspecified),2.128
2,CCCS(=O)(=O)CCN1CCN(c2cc(F)ccc2F)CC1,-4.475
3,CCC(C)NC(=O)N1CCCn2cnc(CO)c2C1 (stereo unspecified),-12.35
4,CCN(C(=O)CNC1CCc2ncnn2C1)C1=CCCCC1 (stereo unspecified),-6.833
5,COc1ccc2[nH]cc(C(=O)N3C[C@@H](O)[C@H](N4CCCC4)C3)c2c1,103.4
6,CC(=O)N1CCC2(CC1)CC(NC(=O)N(C)C)c1cc(C)ccc12 (stereo unspecified),112.2
7,O=C(O)C(F)(F)F.O=C([C@H]1CCS(=O)(=O)[C@@H]2CN(CCc3ccccc3)C[C@H]12)N1CCCC1,-9.586
8,Cc1ncc(COc2cccc3c2NC(=O)CO3)s1,-10.58
9,OCCN1CCCCC1C1OCCO1 (stereo unspecified),89.19
10,COCCN1CCC(CN(CC2CCCO2)C(=O)CNC(C)=O)CC1 (stereo unspecified),106.5
11,CCOc1ccccc1CN(CC)Cc1ccc(S(=O)(=O)NC)cc1,14.99
12,CCc1nnc(N2CCN(c3ccccc3)C(=O)C2)o1,1.843
13,COc1ccc(CCC(C)Nc2cccc(SC)c2)cc1 (stereo unspecified),100.8
14,Cc1noc(C)c1CCCNC(=O)Nc1ccc2c(c1)CC(=O)N2,-4.957
15,N#Cc1cccnc1OC1CCN(C(=O)NCc2ccccc2)CC1,7.798
16,Cn1cc(N2CC3(CCN(Cc4cccs4)CC3)OCC2=O)cn1.O=C(O)C(F)(F)F,13.04
17,Cc1nc(N)sc1C(=O)N[C@H]1CN(CCO)C[C@@H]1C1CC1,15.87
18,O=C(c1ccoc1)N1CCCN(C(=O)c2ccc(C3CCCN3)s2)CC1 (stereo unspecified),16.47
19,Cn1c(CN2CCCC2)nnc1C1CCCN(C(=O)CN2CCCC2)C1 (stereo unspecified),-18.41
20,CC(C)CN1Cc2cccc(NC(=O)Cc3ccon3)c2C1,-9.701
21,C[C@@H]1CN(C2CCN(c3ccccc3F)CC2)CC[C@]1(C)O,-26.42
22,Cc1nnc(SCc2ccccn2)s1,113.6
23,COc1ccccc1-n1nc(CC(C)C)nc1Cc1nnc(N)s1,123.6
